FBW7 act: FBW7 E3 ligase activators, primary screen, biochemical, AlphaScreen, human | F-box/WD repeat-containing protein 7 (Homo sapiens), Q969H0 | AlphaScreen FBW7–phospho-cyclin E peptide binding, activator screen | normalized activity (activation), % at 26.1 µM | 650,000 compounds, 0.13% hits; in the data active = normalized activity above about 1.9%;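 note: purified mutant Fbw7 with reduced substrate affinity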
TEAD-YAP inh: TEAD-YAP interaction inhibition, primary screen, TEAD-YAP interaction inhibitor project, luminescence, HEK-TIYL cells. 640,000 compounds, 1.4% hits. AID 1259422, 2018. TEAD-Gal4/YAP UAS-luciferase luminescence. inhibition, % at 9.12 µM; in the data active = inhibition above about 32%;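 note: 0% = median of test compound wells and 100% = reference inhibitor wells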
GPR151 activ: activators of human GPR151, primary screen, cell-based, PathHunter beta-arrestin, luminescence; G-protein coupled receptor 151 (Homo sapiens), Q8TDV0; PathHunter beta-arrestin GPR151 cells; activation, % at 11.2 µM; 650,000 compounds, 1% hits; AID 1508602, 2020; in the data active = activation above about 4.9%;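 note: 0% = median of compound wells and 100% = cells with positive control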
Target sequence (Q8TDV0 whole entry, looked up): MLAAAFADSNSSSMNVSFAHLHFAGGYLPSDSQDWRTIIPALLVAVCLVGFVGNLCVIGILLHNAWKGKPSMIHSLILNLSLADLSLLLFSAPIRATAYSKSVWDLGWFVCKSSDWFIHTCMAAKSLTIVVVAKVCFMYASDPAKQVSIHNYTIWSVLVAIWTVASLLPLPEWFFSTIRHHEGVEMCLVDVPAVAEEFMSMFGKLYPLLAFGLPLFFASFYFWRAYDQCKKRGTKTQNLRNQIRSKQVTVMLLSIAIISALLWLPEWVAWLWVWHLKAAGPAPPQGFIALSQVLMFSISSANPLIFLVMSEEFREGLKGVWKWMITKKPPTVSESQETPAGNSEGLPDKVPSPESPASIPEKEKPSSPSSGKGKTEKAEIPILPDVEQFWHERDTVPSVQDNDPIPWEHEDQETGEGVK
MITF primary: MITF inhibitors, primary screen, biochemical, AlphaScreen, human; Microphthalmia-associated transcription factor (Homo sapiens), O75030; inhibition, % at 2.6 µM; AlphaScreen MITF homodimerization, bead proximity signal; 650,000 compounds, 0.91% hits; in the data active = inhibition above about 50%;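 note: 0% = vehicle wells with protein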
MITF confirm: MITF inhibitors, retest of hits, confirmation, biochemical, AlphaScreen, triplicate; 4,700 compounds, 16% hits; shares compounds with MITF primary; inhibition, % at 2.6 µM; AlphaScreen MITF homodimerization, biotin/His-MITF beads;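 active = inhibition above a cutoff derived from the DMSO control wells, cut at about 28% in these data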;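 note: 0% = MITF dimer wells with DMSO only; inhibitors lower the bead chemiluminescence by keeping MITF from dimerizing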
AlphaScreen DR: AlphaScreen optical interference compounds, dose response, counter-screen, biochemical, HTS. shares compounds with MITF primary. AlphaScreen optical interference counterscreen, cell-free. IC50, µM. 480 compounds, 6% hits. AID 1259373, 2018; call rule not given here
AlphaScreen intf2: AlphaScreen optical interference compounds, counter-screen for MITF inhibitor project, biochemical, triplicate; shares compounds with MITF primary; LysRS AlphaScreen counterscreen, signal interference; inhibition, % at 2.6 µM; 4,700 compounds, 7.6% hits;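 active = inhibition above a cutoff derived from the DMSO control wells, cut at about 30% in these data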
Numbers without * were called inactive; / = no result given. Rows were chosen to be rich in hits. Some 3.4% of all compounds tested hit in one or more screens of this group.

SMILES | FBW7 act | TEAD-YAP inh | GPR151 activ | MITF primary | MITF confirm | AlphaScreen intf2 | others
Cc1cccc(N2C(=O)CC(N3CCN(C)CC3)C2=O)c1 (stereo not given) | 0 | 4 | -2 | 11 | / | /
Cc1ccc(N2CC(C(=O)N/N=C/c3ccccc3O)CC2=O)cc1 (stereo not given) | -1 | 14 | 0 | 9 | / | /
COc1cc(CN2CCN(Cc3ccc(OC)cc3OC)CC2)cc(OC)c1 | 0 | -3 | -1 | 70* | 5 | 3
COc1ccc(C(=O)Nc2ccc3c4c(cccc24)CC3)cc1 | 0 | -47 | 1 | 11 | / | /
Cc1ccccc1NC(=O)N1CCN(CC(=O)c2ccco2)CC1 | 0 | -11 | -1 | 54* | 10 | 22
Cc1ccc(-c2csc(NC(=O)c3cc(Cl)cc(Cl)c3)n2)c(C)c1 | 0 | 8 | -2 | 75* | 2 | 10
COCCNCCOCCOc1c(C)cccc1C(C)(C)C | 0 | -8 | -2 | 61* | 16 | 18
O=C(NC1CCCCC1)N1CCN2C(=O)[C@@H]3CSCN3C(=O)[C@H]2C1 | 0 | 14 | -1 | 76* | 60* | -2 | AlphaScreen DR=>6.5
Clc1ccc(CN2CCN(Cc3ccccn3)CC2)cc1 | 0 | -29 | -1 | 63* | -6 | 0
Cc1ccc2c(c1)NC(=O)C(N1CCOCC1)(C(F)(F)F)O2 (stereo not given) | 0 | 1 | 0 | 59* | 7 | 14
CNC(=O)Nc1ccc2nc(-c3ccco3)c(-c3ccco3)nc2c1 | -1 | 16 | 0 | 110* | 110* | 15 | AlphaScreen DR=>6.5
CCCC(C)C(=O)Nc1ccccc1Br (stereo not given) | 0 | -3 | -2 | 4 | / | /
O=C1/C(=C\c2cccnc2)Oc2cc(O)ccc21 | 0 | 9 | 1 | -29 | / | /
CCOC(CNC(=O)c1cc2c(s1)CS(=O)(=O)C2)OCC | 0 | 0 | -1 | -10 | / | /
CCOc1ccc(-c2nc3cc(NC(=O)C4CCCN4C(=O)OCc4ccccc4)ccc3o2)cc1 (stereo not given) | 0 | -11 | 1 | -1 | / | /
CCN1CCN(CC(=O)c2ccc(Cl)s2)CC1 | 0 | 9 | -1 | 74* | 0 | 8
COc1cc(OC)c(OC)cc1CN1CCN(Cc2cccnc2)CC1 | 0 | -4 | -2 | 82* | 7 | 21
CC(Oc1cccc(Cl)c1)C(=O)Nc1cccc(F)c1 (stereo not given) | 0 | 2 | 0 | 20 | / | /
CCCCOc1ccc(OCCOCCN2CCN(CC)CC2)cc1 | 0 | -2 | 0 | 65* | 12 | 14
c1ccc2c(OCCN3CCCCC3)cccc2c1 | 0 | -1 | 0 | -1 | / | /
CN1CCC(N(C)Cc2ccc(F)c(Br)c2)CC1 | 1 | -12 | -1 | 54* | 18 | 17
COc1ccc(-c2csc(N)n2)c(F)c1 | 0 | -33 | 0 | 0 | / | /
CCN(Cc1ccco1)C(=O)Cn1nc2c(C)cc3ccccc3n2c1=O | 0 | -6 | 0 | -3 | / | /
CC(=O)c1sc2nc(-c3cccs3)ccc2c1N | 0 | -28 | -1 | 51* | 10 | 12
Cc1cccc(N(Cc2ccccc2F)S(C)(=O)=O)c1 | 1 | 1 | 0 | 7 | / | /
SMILES | FBW7 act | TEAD-YAP inh | GPR151 activ | MITF primary | MITF confirm | AlphaScreen intf2 | others
CC1CCN(C(CNCC(O)COc2ccccc2)c2cccs2)CC1 (stereo not given) | 0 | -1 | 0 | 70* | -20 | 4
CCN1CCN(CCCOc2cccc(C)c2C)CC1 | 0 | 2 | 0 | 67* | 9 | 8
O=S(=O)(c1ccc(Cl)cc1)N1CCN(Cc2cccc(F)c2)CC1 | 0 | -7 | -1 | 64* | -2 | 7
O=C(CN1C(=O)NC2(CCCCCC2)C1=O)NC(=O)NCc1ccco1 | 0 | -4 | -1 | 70* | 71* | 12 | AlphaScreen DR=>7.2
C=CCc1cc(C)ccc1OCCCCn1ccnc1 | 0 | -7 | -1 | 74* | 35* | 3 | AlphaScreen DR=>6.5
Cc1sc2nc(CNCc3ccco3)[nH]c(=O)c2c1-c1ccccc1 | 0 | 5 | 3 | 58* | -1 | 5

Source: PubChem BioAssay (The Scripps Research Institute Molecular Screening Center)
